Source: PubChem
Compounds with a hit are over-represented: about 3.7% of the library has one in this group of screens.
HTT promoter inh = inhibits huntingtin promoter activity | HEK293 HTT promoter firefly luciferase reporter, 24 h | Potency, µM (highest dose often 57.5 µM), without a hit: at the highest dose activity change, negative = inhibition, usual class: inhibitors | hit rate 0.93% among 48,000 | AID 1508623; further: potency means the concentration at half of the fitted maximal effect; nearly all actives have a fitted effect of over 50% in size
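Firefly luciferase signal from promoter-reporter HEK293 cells was scaled between vehicle (0%) and zero RLU (-100%). Compounds were tested at final concentrations of up to 57.5 uM over 24 h at 37 degrees C. PTC124 at 50 uM final served as control inhibitor.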
HTT-AS act = activates huntingtin-antisense promoter activity. Potency, µM (top dose mostly 57.5 µM), inactives show at the top dose activity change, positive = activation, most hits filed as activators. hit rate 0.24% among 48,000. HEK293 HTT-AS promoter firefly luciferase reporter, 24 h; response scale: percent change from vehicle, -100% = no light; further: potency means the concentration at half of the fitted maximal effect; nearly all actives have a fitted effect of over 55% in size
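HEK293 cells carrying firefly luciferase reporters were seeded at 2,500 per well in Opti-MEM and cultured for 24 h. They were then treated with compounds at up to 57.5 uM final for 24 h at 37 degrees C before Dual-Glo luminescence readout.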
DRV1 agonist = agonists of human resolvin D1 receptor DRV1 (GPR32). CHO-K1 GPR32 beta-arrestin PathHunter luminescence, 90 min; zero percent set by DMSO-only wells. activation, % at 76.9 µM. hit rate 2.5% among 48,000. AID 1346428;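 active means activation of at least 60% and not above a set upper limit, about 1 call in 100 departs from these limits; inconclusive means activation of 40% to 60%, or above that upper limit; inactive means activation under 40%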; further: 0% is about no effect
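Using DMSO wells as EC0, agonist-induced signal was taken as chemiluminescence from beta-Gal reconstituted upon beta-arrestin recruitment to GPR32 in CHO-K1 cells after 90 min compound treatment.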
GALK inh = GALK (human) enzyme inhibition; P51570; recombinant GALK, Kinase-Glo ATP luminescence, 1 h; Potency, µM (titrated, usually from 57.5 µM), inactives show top-dose activity, negative = inhibition, usual class: inhibitors; 44,000 tested, under 10 active; AID 1347072;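 further: plate controls were full GALK reaction for no effect and reaction lacking GALK for full effect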
Target sequence (P51570 whole entry, looked up): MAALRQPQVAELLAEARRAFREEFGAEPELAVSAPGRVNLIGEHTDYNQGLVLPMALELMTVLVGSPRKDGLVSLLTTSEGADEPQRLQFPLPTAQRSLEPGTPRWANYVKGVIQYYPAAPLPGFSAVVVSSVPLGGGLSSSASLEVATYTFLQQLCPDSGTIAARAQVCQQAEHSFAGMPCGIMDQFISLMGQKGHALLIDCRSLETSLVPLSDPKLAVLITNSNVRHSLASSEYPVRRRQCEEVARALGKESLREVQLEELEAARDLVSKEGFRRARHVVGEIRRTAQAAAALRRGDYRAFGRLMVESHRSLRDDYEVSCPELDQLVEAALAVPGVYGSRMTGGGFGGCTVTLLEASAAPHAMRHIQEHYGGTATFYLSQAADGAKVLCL
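5 nM GALK with 35 µM ATP and 100 µM galactose in HEPES pH 8.0, MgCl2, NaCl, DTT, BSA; 1 h RT reaction, remaining ATP detected by Kinase-Glo Plus luminescence after 10 min; qHTS concentration series.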
B2AR arrestin ag = agonists recruiting beta-arrestin to human beta2-adrenergic receptor; P07550; HTLA Tango cells, beta-arrestin recruitment, luciferase luminescence, 18 h; Potency, µM (top dose mostly 46.1 µM), hits mostly activators; 44,000 tested, under 10 active; AID 1347077;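 further: potency means the concentration at half of the fitted maximal effect; 0% = DMSO and full agonism = EC100 isoproterenol or metaproterenol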
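Ligand-induced beta-arrestin recruitment to recombinant beta2-AR is measured via a tTA-driven luciferase reporter in Tango cells after 18 hr compound exposure at 37 degrees C. Concentrations span up to 46 microM.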
TSG101-PTAP inh = TSG101-PTAP interaction inhibition, HIV-1 budding | Q99816 | 44,000 tested, under 10 active | Potency, µM (doses to about 115 µM), usual class: inhibitors | AID 1347069 | Fluorescence polarization, FITC-PTAP peptide/Tsg101, 20 min; further: potency means the concentration at half of the fitted maximal effect; 0% is about no effect
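Steps: Tsg101 binding domain (10 uM final) in HEPES pH 7.5/NaCl/Tween 20/EDTA/TCEP; add compound; add FITC-PTAP peptide (50 nM final); incubate 20 min r.t.; read polarization.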
Numbers without * were called inactive; i = inactive; ? = inconclusive; · = not tested or not shown. Unless noted, the call rests on the fitted dose curve; in most records, active means well fitted curve in the direction sought with a large enough effect; inconclusive means small, poorly fitted or top-dose-only effect, or another doubt; inactive means no such curve, though single readings can be large; an effect the other way counts as inactive or inconclusive.

SMILES	HTT promoter inh	HTT-AS act	DRV1 agonist	GALK inh	B2AR arrestin ag	TSG101-PTAP inh
O=C(COc1ccc(F)cc1)OCc1cc(=O)n2nc(C3CC3)sc2n1	-13%	-8%	97*	1%	i	i
CS(=O)(=O)N1CCc2cc(C(=O)NCCc3ccccc3)ccc21	47%	3.2µM*	8	6%	i	i
CCOc1cccc(NC(=O)C2CC(=O)N(C)C(=Nc3ccc(F)cc3)S2)c1 (stereo not drawn)	?	-7%	78*	-1%	i	i
CCOC(=O)N1c2ccc(C(F)(F)F)cc2[C@@H](N(Cc2cc(C(F)(F)F)cc(C(F)(F)F)c2)C(=O)OC)C[C@H]1CC	-31%	-12%	·	·	·	·
CCOC(=O)c1nc(Nc2cccc(C)c2)c2ccccc2n1	?	-25%	-5	-2%	i	i
Cc1ccc(NC(=O)CCc2c(C)nc3c(-c4ccccc4)c(C)nn3c2C)c(C)c1	-11%	-11%	11	6%	i	i
COc1ccc(-n2cc(-c3ccccc3)c3c(SC(C)C(C)=O)ncnc32)cc1 (stereo not drawn)	-22%	-22%	99*	3%	i	i
CC(C)c1ccc(NS(=O)(=O)c2ccc3[nH]cc(C(=O)NC4CCCCC4)c(=O)c3c2)cc1	15%	-2%	0	-3%	i	i
CCCCC(=O)Nc1cccc(-c2nc3ccccc3s2)c1	33%	?	92*	5%	i	i
Cc1ccc(CCNC(=O)c2c[nH]c3ccc(S(=O)(=O)Nc4ccc(C)cc4C)cc3c2=O)cc1	?	-30%	-22	1%	i	i
Cc1[nH]c2ccccc2c1CCNCc1ccc(C=CC(=O)NO)cc1	266%	?	·	·	·	·
O=c1[nH]nc(OCCCc2ccc(Cl)cc2)c(NCc2cccnc2)c1Br	?	-31%	·	·	·	·
CCOc1ccc(/C=C/c2nc3ccccc3n2S(=O)(=O)c2cccc(Cl)c2)cc1	?	-55%	70*	23%	i	i
CCc1ccccc1N1CC(c2nc3ccccc3n2CCOc2ccc(Cl)c(C)c2)CC1=O (stereo not drawn)	?	-70%	77*	1%	i	i
CCOC(=O)c1ccccc1NC(=O)CSc1ncc(CO)n1Cc1ccc(C)cc1	·	·	74*	4%	i	i
Oc1c(C(c2ccc(Cl)cc2Cl)N2CCN(c3ccccc3)CC2)sc2nc(-c3ccco3)nn12 (stereo not drawn)	-13%	-13%	-6	0%	i	i
COC(=O)Nc1ccc(-c2nc(N3CCOCC3)c3cnn(C4CCN(Cc5cccnc5)CC4)c3n2)cc1	?	-29%	·	·	·	·
Clc1ccc(CNc2ncnc3onc(-c4ccc(Cl)cc4)c23)cc1	?	-25%	2	6%	i	i
Cc1nn(-c2ccccc2)c2c1N(CCCC(=O)NCc1ccc(OC(C)C)cc1)C(=O)CS2	14µM*	-43%	-14	-1%	i	i
Nc1nc(Cl)nc2c1ncn2[C@@H]1O[C@H](CO)[C@@H](O)[C@H]1F	?	-28%	·	·	·	·
Cc1cccc(NC(=O)Cn2c(=O)oc3cc(S(=O)(=O)N4CCCCCC4)ccc32)c1	10µM*	-50%	38	2%	i	i
CCc1cccc(NC(=O)c2nnn(Cc3ccc(SC)cc3)c2N)c1	4%	-8%	62*	5%	i	i
CC(C)(C)OC(=O)CN(Cc1ccc(Cl)cc1)Cc1ccc([N+](=O)[O-])s1	-6%	-14%	·	·	·	·
Cc1ccc(C(=O)Nc2cccc(C(F)(F)F)c2)cc1-c1ccc2nc(NCCN3CCOCC3)ncc2c1	?	-21%	·	·	·	·
CNC1CCC(N(Cc2cccc(-c3ccncc3)c2)C(=O)c2sc3ccccc3c2Cl)CC1 (stereo not drawn)	-17%	-25%	·	·	·	·
SMILES	HTT promoter inh	HTT-AS act	DRV1 agonist	GALK inh	B2AR arrestin ag	TSG101-PTAP inh
Cc1ccc(NC(=O)CSc2nc(C)c(Cc3ccccc3)c(=O)[nH]2)cc1	-29%	-28%	63*	0%	i	i
CCOc1ccc(CC(=O)NCCc2csc(-c3ccc(C)cc3)n2)cc1	?	-30%	-8	1%	i	i
O=C(c1ccccc1Cl)N1CCC(c2nc3ccccc3s2)CC1	?	-21%	78*	-14%	i	i
CCCn1c(=O)c2[nH]c(-c3cnn(Cc4cccc(C(F)(F)F)c4)c3)nc2n(CC)c1=O	4%	0%	·	·	·	·
Cc1cc(NC(=O)c2ccccc2F)ccc1-c1nc2ccccc2s1	49%	0.89µM*	-1	1%	i	i
CCOc1ccc(Nc2oc(-c3ccc(COc4ccc(C)cc4)o3)nc2C#N)cc1	-21%	-13%	67*	2%	i	i
Cc1ccccc1-c1nnc(C2CCN(S(=O)(=O)c3ccc(Cl)cc3)CC2)o1	16µM*	-54%	-6	7%	i	i
CCCCCOC(=O)Nc1nc(=O)n([C@@H]2O[C@H](C)[C@@H](O)C2O)cc1F (stereo partly drawn)	-3%	10%	·	·	·	·
Cc1ccc(C(=O)Nc2ccccc2)cc1S(=O)(=O)Nc1ccc(Br)cc1	?	-37%	?	2%	i	i
NS(=O)(=O)c1ccc(Nc2nc(OCC3CCCCC3)c3[nH]cnc3n2)cc1	-16%	2%	·	·	·	·
O=C(CN1CCN(Cc2ccccc2Cl)C1=O)NCCc1ccc(Cl)cc1	-18%	-11%	71*	3%	i	i
Cc1ccc(C(CC(=O)NCC2(c3ccccc3)CCCC2)c2ccccc2)c(O)c1 (stereo not drawn)	·	·	63*	8%	i	i
CN(C)CC1CCN(C2CCN(C(=O)c3cccc(-c4cc(O)c5ncccc5c4)c3)CC2)CC1	-27%	·	·	·	·	·
Cc1cccc(N(CC(=O)NCCSc2ccc(Cl)cc2)S(C)(=O)=O)c1C	?	-41%	103*	0%	i	i
C[C@@]12O[C@@H](C[C@]1(O)CO)n1c3ccccc3c3c4c(c5c6ccccc6n2c5c31)CNC4=O	?	-50%	·	·	·	·
CCCCCCCCc1ccc(CCC(N)(CO)CO)cc1	-11%	-16%	·	·	·	·
